Experimental data: PubChem BioAssay AID1117319 (Southern Research Institute, 2015)
Several values for one entry are separate records, joined by “and”; a condition that tells them apart may be missing. Equal entries are not always repeated. In all, about 260,000 compounds went through this assay and about 1,500 (0.58%) were called active. Another 5% or so got no clear call; they are omitted.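 Rule for the calls: active = inhibition above a set limit at one or more doses, reproduced on every date tested; inconclusive = results disagree between test dates, or hit never tested in dose response; inactive = the rest.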 A selection follows. Entries with a potency or affinity are not part of this list.

Target: Virion infectivity factor (Human immunodeficiency virus type 1 group M subtype B (isolate BH10)) + Virion infectivity factor (Human immunodeficiency virus type 1 group M subtype B (isolate BRU/LAI)) + Virion infectivity factor (Human immunodeficiency virus type 1 group M subtype B (isolate PCV12)) + Virion infectivity factor (Human immunodeficiency virus type 1 group M subtype B (isolate HXB2)) + DNA dC->dU-editing enzyme APOBEC-3G (Homo sapiens) (UniProt P69720+P69721+P69722+P69723+Q9HC16)
Experiment: HIV-1 Vif–A3G interaction blockers – biochemical, TR-FRET, GST-Vif 1-94, biotin-A3G peptide, dose response retest, primary screen (AID 1117319);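 note: Vif residues 1-94 fused to GST binding biotinylated APOBEC3G peptide 110-148; 0% = full assay without inhibitor and 100% = GST in place of GST-Vif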
Conditions: TR-FRET GST-Vif / biotin-A3G peptide binding; hits give high values

inhibition, inactive:
CN1CCN(CC(O)COc2ccccc2)CC1 (stereo not given) -7.2%, CCCCNc1oc(-c2cccs2)nc1S(=O)(=O)c1ccccc1 -0.64%, CC(C)(CNC(=O)c1cccs1)CNC(=O)c1cccs1 0.17%, O=C(CSc1nccc(=O)[nH]1)NCc1ccc2c(c1)OCO2 3.96%, CCOC(=O)N1CCN(CC(O)COCCC23CC4CC(CC(C4)C2)C3)CC1 (stereo not given) 13.8%, O=C1CCCc2c1sc1nc3n(c(=O)c21)CCCCC3 2.33%, O=c1c2c3c(sc2nc2n1CCCCC2)CCCCC3 0.94%, Nc1ncnc2c1CN(Cc1ccccc1)CC2 -5.85%, CC1(C)CC(=O)C2=C(C1)OC(N)=C(C#N)C2c1ccccc1 (stereo not given) 3.85%, N#CC1(Nc2ccc([N+](=O)[O-])cc2)CCCC1 10.3%, CCOC(=O)C1=C(COC(=O)/C=C/c2ccc(C)o2)NC(=O)NC1C (stereo not given) -5.28%, CCOC(=O)C1=C(COC(=O)/C=C/c2ccc(Cl)cc2)NC(=O)NC1C (stereo not given) 2.25%, O=C(O)/C=C/c1ccccc1Oc1ccccc1 -6.82%, Cc1ccc(N=C2NC(=O)/C(=C/c3cccn3C)S2)cc1C -3.5%, COc1ccc(CCNc2cc(C)nc3c(-c4ccccc4OC)cnn23)cc1OC 3.45%, CC(C)(CO)CN1CCC(n2nccc2NC(=O)C2CCCC2)CC1 -9.4%, CCNC(=O)N1c2ccc(OC)cc2C(C)=CC1(C)C 18.1%, COc1ccc2c(c1)C(C)=CC(C)(C)N2C(=O)Nc1ccccc1 1.41%, COc1cccc(C(C#N)N2CCOCC2)c1 (stereo not given) -0.56%, C/C(=N\NC(=O)CCc1ccc(S(=O)(=O)N2CCOCC2)cc1)c1ccc(OC(F)F)cc1 18.9%, CC(NC(=O)c1ccc(Cn2cc([N+](=O)[O-])cn2)cc1)c1ccccc1 (stereo not given) -7.96%, O=C1C(Cl)=C(N2CCCCCC2)C(=O)N1c1ccccc1 4.82%, O=C1C(Cl)=C(N2CCOCC2)C(=O)N1c1ccc(Br)cc1 12.4%, CCOc1ccccc1C(=O)NC(C(=O)OCC(=O)NNC(=O)c1cccs1)C(C)C (stereo not given) -2.67%, Cc1cc(NN)nc2ccc(Cl)cc12 21%, O=C(Cc1csc(Nc2nc(=S)[nH]c3ccccc23)n1)NCc1ccc(Cl)cc1 3.88%, Cc1cc(SCc2ccc(C(F)(F)F)cc2)nc(=O)[nH]1 4.23%, Cc1cccc(-c2cc3nc4c(c(NCc5ccco5)n3n2)CCCC4)c1 3.78%, Clc1cccc(-c2cc3nc4c(c(NCc5ccco5)n3n2)CCCC4)c1 -4.82%, Brc1ccc(CSc2nnc(-c3ccco3)o2)cc1 -2.39%, c1coc(-c2nnc(SCc3cn4ccccc4n3)o2)c1 2.16%, COc1ccc(-c2c(C)n([O-])c(C)c(-c3ccccc3)[n+]2=O)cc1OC -6.67%, Cc1cccc(OCc2nnc(SCC(=O)Nc3ccc(C)c(Cl)c3)o2)c1 -12%, Cc1cc(C)cc(NC(=O)CN(C)CC(=O)N(CC(C)C)c2c(N)n(CC(C)C)c(=O)[nH]c2=O)c1 1.78%, COc1cc(-c2ccc(NC(C)=O)c(OC)c2)ccc1NC(C)=O 1.06%, O=C(O)c1ccccc1Nc1ccccc1C(=O)O 5.44%, CCOc1cc(-n2nc(C)c(C#N)c2N)nc(SC)n1 -1.98%, COc1cccc(/C=C2\CCCCC2=O)c1 8.63%, CC(NC(=O)C12CC3CC(C1)CC(n1cncn1)(C3)C2)C12CC3CC(CC(C3)C1)C2 (stereo not given) -7.08%, O=C(COC(=O)CCC(=O)N1CCOCC1)Nc1ccc(Br)cc1Br 3.75%, O=C(C1CCCN1S(=O)(=O)c1ccc(Cl)cc1)N1CCCCC1 (stereo not given) -2.58%, O=C(O)c1ccc(N2CCCCC2)cc1 8.04%, Nc1ccc(N2CCN(c3ccc(Cl)c(Cl)c3)CC2)cc1 22.2%, CN1CCN(c2ccc(C(=O)c3ccc(F)cc3)cc2)CC1 -7.54%, O=Cc1ccc(N2CCCCC2)cc1 -6%, CCn1c(SCC(=O)NC2CC2)nnc1-c1ccccc1 -1.91%, COc1ccc(CNC(=O)c2ccccc2NS(C)(=O)=O)cc1 1.78%, C=C(C)CNC(=S)NNC(=O)c1ccncc1 -3.17%, Cc1cc(C)c(S(=O)(=O)NCCc2ccncc2)c(C)c1 -0.3%, CC(NC(N)=O)C(=O)Nc1ccc(Cl)c(S(=O)(=O)Nc2ccc(Br)cc2)c1 (stereo not given) 10.3%, CCOc1ccc(S(=O)(=O)n2ccc(C)n2)cc1 -9.61%, CCOc1ccc(NC(=O)NC2CCOC(C)(C)C2)cc1 (stereo not given) 22%, CCOc1ccc(NCCC#N)cc1 -2.11%, Cc1cc(C)c(NC(=O)CSc2nc3c(c(=O)n2C)SC(C)C3)c(C)c1 (stereo not given) 3.57%, Cc1ccc(C)c(NC(=O)CSc2nc3c(c(=O)n2C)SC(C)C3)c1 (stereo not given) 8.15%, CCC(C)N(NC(C)=O)c1nc(Cl)nc(NC(C)(C)C)n1 (stereo not given) 7.21%, COc1ccc(/C=N/NC(=O)CN(C2=NS(=O)(=O)c3ccccc32)c2ccccc2)cc1 22.5%, CCOC(=O)C1(Cc2cccc(OC)c2)CCN(Cc2ccc(C)s2)CC1 11.4%, Cc1cc(C(C)(C)C)c(O)c(C(C)(C)C)c1 17.9%, Cc1ccc(O)c(Cc2cc(C)cc(Cc3cc(C)ccc3O)c2O)c1 -3.64%, COc1ccc(OC)c(-c2[nH]nc3c2C(c2ccco2)C(C#N)=C(N)O3)c1 (stereo not given) 17.4%, CC(=O)Nc1ccc(S(=O)(=O)Nc2nc3ccc([N+](=O)[O-])cc3s2)cc1 0.77%, O=C(NC1CC1)c1cc(-c2ccccn2)nc2ccccc12 -3.96%, COc1ccc(-c2cc(C(=O)NCC3CCCO3)c3ccccc3n2)cc1 (stereo not given) -7.4%, O=C(Nc1cccc(S(=O)(=O)NC2=NCCC2)c1)c1cc(-c2ccccn2)nc2ccccc12 -2.06%, O=C(NCC1CCCO1)c1cc(-c2ccncc2)nc2ccccc12 (stereo not given) -2.45%, O=C(NNC(=O)c1cc(-c2ccco2)nc2ccccc12)c1ccccc1 14%, O=C(Nc1cccc(S(=O)(=O)NC2=NCCC2)c1)c1cc(-c2ccco2)nc2ccccc12 -0.28%, CN(CCc1ccccn1)S(=O)(=O)c1ccc(F)cc1 1.96%, Cc1cc2c(Nc3ccc(O)cc3)ncnc2s1 -0.33%, N#CC(C#N)=C1NC2(CCCC2)Cc2ccccc21 1.13%, Cc1ccc(Nc2nc(N)nc(CN3CCN(Cc4ccc5c(c4)OCO5)CC3)n2)cc1C 3.16%, CC(C)(O)C#Cc1ccc(C(=O)NCc2ccccc2)s1 6.16%, Cc1cccc(Oc2nc(-c3cccc([N+](=O)[O-])c3)nc3ccccc23)c1C -5.88%, Cc1ccc(NC2=NC(c3ccc(F)cc3)n3c(nc(C)cc3=O)N2)cc1 (stereo not given) 5.66%, CC(C)(C)OC(=O)NCCCC[C@H](NC(=O)c1nc[nH]c1C(=O)N[C@@H](CCCCNC(=O)OC(C)(C)C)C(=O)OC(C)(C)C)C(=O)OC(C)(C)C -5.41%, CC(=O)N1CCN(C(=O)CCC(=O)O)CC1 -4.74%, Cc1ccccc1N(CC(=O)NCCSCc1ccco1)S(C)(=O)=O 3.05%, Cc1ccc(C)c(N(CC(=O)NCCSCc2ccco2)S(C)(=O)=O)c1 12%, COc1ccc(N(CC(=O)NCCSCc2ccco2)S(=O)(=O)c2ccc(C)cc2)cc1 -1.79%, Cc1ccc(N(CC(=O)NCCSCc2ccco2)S(=O)(=O)c2ccc(C)cc2)cc1 -4.1%, O=C(CSc1nc2[nH]ncc2c(=O)[nH]1)Nc1cc(C(F)(F)F)ccc1Cl 3.21%, COc1ccc(CCNC(=O)CCSc2nc(-c3ccco3)cc(C(F)(F)F)n2)cc1 2.48%, CNC(=O)OCc1nc(SSC(C)(C)C)n(C)c1COC(=O)NC -4.09%, O=C(c1c(Cl)cccc1Cl)N1CCN(c2ccccn2)CC1 3.31%, CCOc1ccc2[nH]c(=O)c(CN(Cc3ccco3)C(CC)c3nnnn3Cc3ccccc3)cc2c1 (stereo not given) 4.17% and 12.4%, CCC(c1nnnn1Cc1ccccc1)N(Cc1ccco1)Cc1cc2cc(OC)ccc2[nH]c1=O (stereo not given) 6.8% and 6.79%, CCOC(=O)c1cc(NC(=O)CNCC(c2ccccc2)N(C)C)cc(C(=O)OCC)c1 (stereo not given) -3.03%, O=C1NC(Cc2ccccc2)c2nc3ccccc3c(=O)n2-c2cc3ccccc3cc21 (stereo not given) 0.54%, CC1NC(=O)NC1CCCCCC(=O)Nc1ccc(F)c(Cl)c1 (stereo not given) -8.82%, CC1NC(=O)NC1CCCCCC(=O)NCCc1ccccc1 (stereo not given) 31.4%, Cc1ccc(NC(=O)CCC(=O)Nc2ccc(C)cc2)cc1 2.94%, CCc1cccc(NC(=O)CCSCCC(=O)Nc2cccc(CC)c2)c1 -3.74%, Cc1c(Cl)cccc1NC(=O)CCCCCN1C(=O)CCC1=O -0.64%, Cc1c(F)cccc1NC(=O)CSCC(=O)Nc1ccccc1 4.77%
